Assay results taken from PubChem BioAssay.

Test: probe aWnt5a binding to arrayed compounds – biochemical, biotinylated probe, 635/667 nm fluorescence, primary screen (AID 1113);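 further: score merges 667 nm fluorescence intensity with signal-to-noise per printed feature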
Details: small-molecule microarray, higher = more signal

Row | SMILES | composite z-score
1 | CC(C)[Si]1(C(C)C)OCc2cc(C3CC3)nc(-c3ccc(Oc4ccccc4)cc3)c21 | -0.18
2 | O=C1NC(=O)C2C1C=CC(C(O)c1ccco1)N2Nc1ccc(Cl)cc1Cl (stereo not given) | -0.152
3 | Cc1ccc(N2C(=O)c3ccccc3[C@@H](C(=O)NCCCN(C)C)[C@@H]2c2ccc(CO)cc2)nc1 | -0.22
4 | CCCCCCc1nc(Cc2cc(OC)c(OC)c(OC)c2)cc2c1[Si](C(C)C)(C(C)C)OC2 | -0.0462
5 | CCOC(=O)C1=C[C@@H](C(C)(C)C)N(S(=O)(=O)c2ccc(C)cc2)[C@H]1c1cccc2ccccc12 | -0.0478
6 | COc1cc2c(cc1O)C(c1cccs1)N(Cc1cc3c(cc1Br)OCO3)CC2 (stereo not given) | -0.0286
7 | C=CCNC(=O)[C@@H]1[C@H]2C(=O)O[C@H](c3ccccc3)[C@H](c3ccccc3)N2[C@H](c2ccccc2OCCO)[C@@]12C(=O)Nc1ccc(C#CCC(C(=O)OC)C(=O)OC)cc12 | -0.0258
8 | C=CCN1C(=O)[C@]2(CCS(=O)(=O)c3ccccc3)N=C(c3ccc(OCCCO)cc3)O[C@@H]2c2ccccc21 | -0.0268
9 | CC(c1ccccc1)C(O)C1C=CC2C(=O)N(C)C(=O)C2N1Nc1ccccc1 (stereo not given) | 0.157
10 | N#Cc1ccc(NN2C(C(O)c3ccc(Br)cc3)C=CC3C(=O)N(c4ccccc4)C(=O)C32)cc1 (stereo not given) | 0.234
11 | COc1ccc([Si](C)(C)[C@@H]2[C@@H](CCO)O[C@]3(C(=O)N(Cc4cccc(NC(=O)[C@H](C)O)c4)c4ccccc43)[C@H]2C)cc1 | 0.0998
12 | CCCCC(CC)C(O)C1C=CC2C(=O)N(C)C(=O)C2N1Nc1ccccc1 (stereo not given) | -0.0721
13 | COCCOC(=O)N1C(=O)[C@@]2(c3cc(C#CCCO)ccc31)[C@H](c1ccc(OCCO)cc1)N1[C@H](c3ccccc3)[C@H](c3ccccc3)OC(=O)[C@H]1[C@@H]2C(=O)Nc1nc2ccccc2s1 | -0.0977
14 | [N-]=[N+]=NCc1ccccc1[C@@H]1OC(c2ccc(OCCCO)cc2)=N[C@]1(CCS(=O)(=O)c1ccccc1)C(=O)O | 0.0487
15 | O=C1C[C@]2(c3ccc([N+](=O)[O-])cc3)C(=O)N(C3CC3)c3cc(CO)ccc3[C@H]2N1CC12CC3CC(CC(C3)C1)C2 | -0.148
16 | CCCC[C@@H]1C[C@H]1[C@@H](NC(=O)c1cccs1)c1ccccc1C(F)(F)F | -0.001
17 | O=C(Cc1ccccc1)[C@H]1C2C=CCCC(c3ccccc3)=C2CN1Cc1ccccc1 (stereo not given in full) | -0.0566
18 | COC(=O)[C@]1(CCS(=O)(=O)c2ccccc2)N=C(c2ccc(OCCCO)cc2)O[C@@H]1c1ccccc1N=[N+]=[N-] | 0.0655
19 | COCCOC(=O)N1C(=O)[C@@]2(c3cc(C#CC4=CCCCC4)ccc31)[C@H](c1ccccc1OCCO)N1[C@H](c3ccccc3)[C@H](c3ccccc3)OC(=O)[C@H]1[C@@H]2C(=O)N1CCN(c2ncccn2)CC1 | -0.206
20 | CN(C)C(=O)[C@@]1(Cc2ccccc2)N=C(c2ccc(OCCCO)cc2)O[C@H]1c1ccccc1 | 0.217
21 | COc1ccc(C#Cc2ccc3c(c2)[C@]2(C(=O)N3)[C@H](C(=O)O)[C@H]3C(=O)O[C@H](c4ccccc4)[C@H](c4ccccc4)N3[C@@H]2c2ccc(O)cc2)cc1 | -0.124
22 | CCCCC[C@H]1OC[C@@]23C=C(Br)[C@@H](CC12)[C@@]1(CO1)C3=O (stereo not given in full) | -0.16
23 | CC1CC/C=C\[C@H]2OC34C=CCN(c5ccc(Cl)cc5)C(=O)[C@H]3N(C(C)CO)C(=O)[C@]4(C)C2C(=O)O1 (stereo not given in full) | -0.124
24 | COc1cc2c(cc1O)C(C1CC1)N(Cc1cccc(OC(F)(F)F)c1)CC2 (stereo not given) | -0.062
25 | COc1cc(C(O)C2C=CC3C(=O)N(C)C(=O)C3N2Nc2ccccc2)cc(OC)c1OC (stereo not given) | 0.233
26 | [N-]=[N+]=NCc1ccccc1[C@H]1OC(c2ccc(OCCCO)cc2)=N[C@@]1(Cc1ccccc1N=[N+]=[N-])C(=O)NCC(O)CO (stereo not given in full) | 0.112
27 | COC(=O)[C@@]1(Cc2ccc(OC)cc2)[C@H]2c3cc(C(=O)N(C)C)n(Cc4ccc(OC(F)(F)F)cc4)c3C[C@H]2CN1C(=O)c1ccccc1 | -0.0807
28 | C=C(/C(=C/C[C@H](OC(C)=O)c1ccc(CO)o1)c1cnc2ccccc2c1)C(C)C | -0.0643
29 | Cc1ccc(S[C@]2(C(=O)NCc3ccccc3)CC(=O)N(C3CCCCC3)[C@@H]2c2ccc(CO)cc2I)cc1 | 0.205
30 | COc1ccc([Si](C)(C)[C@@H]2[C@@H](CC(=O)N3Cc4ccccc4C[C@H]3CO)O[C@]3(C(=O)N(Cc4ccc(N5C(=O)c6cccc7cccc5c67)cc4)c4ccccc43)[C@H]2C)cc1 | -0.0585
